Assay results reported in PubChem BioAssay (NCI).
This is part of a sample that, as a whole, favours compounds with a hit. Of some 79,000 tested, about 15% had one in any assay. Unmarked numbers belong to inactive results. Calls of active or inactive are those of the source. Rule as the data show it: active = growth inhibition above about 70%; inactive = the rest.

Assay: NCI Yeast Anticancer Drug Screen. Data for the mgt1 strain (AID 153)
Conditions: S. cerevisiae mgt1 mutant growth inhibition; at 3.7 µM; hits give high values
Summary of the method: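 Vehicle-normalized growth inhibition is determined in mgt1 yeast, a strain selected for a defined alteration in DNA repair or cell cycle control.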

SMILES | growth inhibition
COC(=O)c1ccc(NCC2=CC(=O)C=CC2=O)cc1O | 30%
C(CCSC1=NCCN1)CSC1=NCCN1 (tested in a mixture with another compound) | 18%
N#Cc1c(N)[nH]c2ccc(Sc3ccccc3)cc12 | -2%
CCNc1nnc(CSc2nc(-c3ccccc3)c(-c3ccccc3)[nH]2)s1 | -11%
CC[C@@]1(O)C(=O)OCc2c1cc1n(c2=O)Cc2cc3c(N)cccc3nc2-1 | -3%

Same assay, conditions: S. cerevisiae mgt1 mutant growth inhibition; at 11.0 µM; hits give high values

SMILES | growth inhibition
S=C(S)NN1CCOCC1 | 30%
COc1cc2c3c(cccc3c1)C(=O)N(CCN(C)C)C2=O | -32%
COC(=O)C1=C(C)NC(C)=C(C(=O)OCCCN2CCC(c3ccccc3)(c3ccccc3)CC2)C1c1cccc([N+](=O)[O-])c1 (stereo not given) | 98% (active)
c1ccc2c(c1)Oc1cccc3cccc-2c13 | 1%
CN(C)CCOc1ccc2c(c1)C/C(=C/c1ncc([N+](=O)[O-])n1C)C2=O | 29%
Cc1ccc(CCC2=CCCc3c2ccc2ccccc32)cc1 | -3%
CNC(=O)OCc1c(COC(=O)NC)c(-c2ccc(Cl)c(Cl)c2)n2c1CCC2 | -69%
Clc1ccccc1C1OC1c1ccccc1Cl (stereo not given) | -65%
O=[N+]([O-])c1cc(CCl)ccc1CCl | 25%
O=C1C=CC(=O)c2c(O)c(Nc3ccc(OC(F)(F)F)cc3)c(Cl)c(O)c21 | 16%
S=c1[nH]nc(Nc2ccc(Cl)cc2)s1 | -2%
Cn1ccnc1Oc1ccc(Cl)cc1 | 0%
BrCc1cccc2ccc3cccc(CBr)c3c12 | 1%
O=C1c2ccccc2-c2nc3ccccc3nc21 | -26%
CCCCCCCCCCCCCCCCCCNC | 21%
Oc1ccc(NCn2c(=S)sc3ccccc32)cc1 | 37%
O=C1C2CC[C@@H]3C(=O)C(Cl)(Cl)[C@@H]3CCC2C1(Cl)Cl (stereo not given in full) | 8%
CC[n+]1ccc2c(C)c3[nH]c4ccc(O)cc4c3c(C)c2c1 | -16%
Cc1ccc(-n2cc(-c3ccc(Cl)cc3)c(C#N)c2N)cc1 | 2%
CC(=O)[O][Bi]([c]1ccccc1)[c]1ccccc1 | 40%

SMILES | growth inhibition
CC1=C(SCCO)C(=O)c2ccccc2C1=O | 23%
C/C(=N\O)C1CC2C=C(C#N)C1N(Cc1ccccc1)C2 (stereo not given) | -5%
CC(Br)C(=O)c1ccc2cc(Br)c3ccccc3c2c1 (stereo not given) | -1%
Nc1nc(-c2cccnc2)cc(-c2cc(-c3cccnc3)nc(N)n2)n1 | 2%
CC(C)=CC(=O)O[C@@H]1CC(C)(C)CC2C3=CCC4[C@]56CC[C@](O)(OC5)C(C)(C)C6CC[C@@]4(C)C3(C)CC[C@]21C(=O)O (stereo not given in full) | 57%
CCC(C)COC(=O)c1ccc(N=Cc2ccc(C=Nc3ccc(C(=O)OCC(C)CC)cc3)cc2)cc1 (stereo not given) | -4%
Oc1cccc2c(Cl)ccnc12 | 98% (active)
O=C(O)c1cccc(-c2c3ccc(=O)cc-3oc3cc(O)ccc23)c1 | 43%
CN(CCc1ccccn1)c1ccc2c(c1)Cc1ccccc1-2 | 1%
Cc1cc(S(=O)(=O)/N=C(/NN)NNc2cccc(C(F)(F)F)n2)c(S)cc1Cl | -5%
O=C1C2C(C(=O)N1c1ccc(OCc3ccccc3)cc1)C1c3ccccc3C2C2CCCCN21 (stereo not given) | -11%
Nc1ccccc1CC(O)C(=O)O (stereo not given) | 14%
O=C(O)C1CCCCC1c1c2ccc(=O)c(O)c-2oc2c(O)c(O)ccc12 (stereo not given) | 15%
Cc1ccc2ccc(O)cc2c1 | -22%
O=C1C(=O)c2ccccc2C=C1[N+](=O)[O-] | 9%
COC(=O)c1ccc(NCC2=CC(=O)C=CC2=O)cc1O | 77% (active)
C(CCSC1=NCCN1)CSC1=NCCN1 (tested in a mixture with another compound) | 89% (active)
N#Cc1c(N)[nH]c2ccc(Sc3ccccc3)cc12 | 9%
CCNc1nnc(CSc2nc(-c3ccccc3)c(-c3ccccc3)[nH]2)s1 | -18%
CC[C@@]1(O)C(=O)OCc2c1cc1n(c2=O)Cc2cc3c(N)cccc3nc2-1 | 9%

Same assay, conditions: S. cerevisiae mgt1 mutant growth inhibition; at 33.0 µM; hits give high values

SMILES | growth inhibition
S=C(S)NN1CCOCC1 | 21%
COc1cc2c3c(cccc3c1)C(=O)N(CCN(C)C)C2=O | -23%
COC(=O)C1=C(C)NC(C)=C(C(=O)OCCCN2CCC(c3ccccc3)(c3ccccc3)CC2)C1c1cccc([N+](=O)[O-])c1 (stereo not given) | 98% (active)
c1ccc2c(c1)Oc1cccc3cccc-2c13 | 16%
CN(C)CCOc1ccc2c(c1)C/C(=C/c1ncc([N+](=O)[O-])n1C)C2=O | 36%
Cc1ccc(CCC2=CCCc3c2ccc2ccccc32)cc1 | -8%
CNC(=O)OCc1c(COC(=O)NC)c(-c2ccc(Cl)c(Cl)c2)n2c1CCC2 | 95% (active)
Clc1ccccc1C1OC1c1ccccc1Cl (stereo not given) | -35%
O=[N+]([O-])c1cc(CCl)ccc1CCl | 90% (active)
O=C1C=CC(=O)c2c(O)c(Nc3ccc(OC(F)(F)F)cc3)c(Cl)c(O)c21 | 50%
S=c1[nH]nc(Nc2ccc(Cl)cc2)s1 | -8%
Cn1ccnc1Oc1ccc(Cl)cc1 | 15%
BrCc1cccc2ccc3cccc(CBr)c3c12 | -2%
O=C1c2ccccc2-c2nc3ccccc3nc21 | -1%
CCCCCCCCCCCCCCCCCCNC | 26%
Oc1ccc(NCn2c(=S)sc3ccccc32)cc1 | 87% (active)
O=C1C2CC[C@@H]3C(=O)C(Cl)(Cl)[C@@H]3CCC2C1(Cl)Cl (stereo not given in full) | -2%
CC[n+]1ccc2c(C)c3[nH]c4ccc(O)cc4c3c(C)c2c1 | -5%
Cc1ccc(-n2cc(-c3ccc(Cl)cc3)c(C#N)c2N)cc1 | -41%
CC(=O)[O][Bi]([c]1ccccc1)[c]1ccccc1 | 89% (active)

SMILES | growth inhibition
CC1=C(SCCO)C(=O)c2ccccc2C1=O | -10%
C/C(=N\O)C1CC2C=C(C#N)C1N(Cc1ccccc1)C2 (stereo not given) | -3%
CC(Br)C(=O)c1ccc2cc(Br)c3ccccc3c2c1 (stereo not given) | 2%
Nc1nc(-c2cccnc2)cc(-c2cc(-c3cccnc3)nc(N)n2)n1 | -1%
CC(C)=CC(=O)O[C@@H]1CC(C)(C)CC2C3=CCC4[C@]56CC[C@](O)(OC5)C(C)(C)C6CC[C@@]4(C)C3(C)CC[C@]21C(=O)O (stereo not given in full) | 89% (active)
CCC(C)COC(=O)c1ccc(N=Cc2ccc(C=Nc3ccc(C(=O)OCC(C)CC)cc3)cc2)cc1 (stereo not given) | -6%
Oc1cccc2c(Cl)ccnc12 | 95% (active)
O=C(O)c1cccc(-c2c3ccc(=O)cc-3oc3cc(O)ccc23)c1 | 80% (active)
CN(CCc1ccccn1)c1ccc2c(c1)Cc1ccccc1-2 | 3%
Cc1cc(S(=O)(=O)/N=C(/NN)NNc2cccc(C(F)(F)F)n2)c(S)cc1Cl | 10%
O=C1C2C(C(=O)N1c1ccc(OCc3ccccc3)cc1)C1c3ccccc3C2C2CCCCN21 (stereo not given) | 2%
Nc1ccccc1CC(O)C(=O)O (stereo not given) | 74% (active)
O=C(O)C1CCCCC1c1c2ccc(=O)c(O)c-2oc2c(O)c(O)ccc12 (stereo not given) | 53%
Cc1ccc2ccc(O)cc2c1 | -21%
O=C1C(=O)c2ccccc2C=C1[N+](=O)[O-] | 15%
COC(=O)c1ccc(NCC2=CC(=O)C=CC2=O)cc1O | 97% (active)
C(CCSC1=NCCN1)CSC1=NCCN1 (tested in a mixture with another compound) | 99% (active)
N#Cc1c(N)[nH]c2ccc(Sc3ccccc3)cc12 | 96% (active)
CCNc1nnc(CSc2nc(-c3ccccc3)c(-c3ccccc3)[nH]2)s1 | 87% (active)
CC[C@@]1(O)C(=O)OCc2c1cc1n(c2=O)Cc2cc3c(N)cccc3nc2-1 | 2%
